Potency data for 1 compound are collected here from PubChem BioAssay AID652023 (National Center for Advancing Translational Sciences (NCATS), 2013).

Some of the results follow. Inconclusive results are not listed. Active and inactive are the calls of the source. Calls follow the shape of the dose curve; as a rule, active = well fitted inhibition curve with a large enough effect; inconclusive = small, poorly fitted or top-dose-only effect; inactive = flat fitted curve, though single readings scatter.

In this test the target is Thioredoxin reductase 1, cytoplasmic (Rattus norvegicus) (UniProt O89049). The experiment in a line: qHTS Assay for Inhibitors of Mammalian Selenoprotein Thioredoxin Reductase 1 (TrxR1): Hit Validation in Primary Screen. The settings on record: recombinant TrxR1, NADPH fluorescence consumption, selenite substrate. From the text:
The selenoprotein thioredoxin reductase (TrxR; EC 1.8.1.9) is a FAD containing homodimeric pyridine nucleotide-disulfide oxidoreductase with many cellular roles. Together with NADPH and its prime substrate thioredoxin (Trx), the enzyme forms the core of the Trx system. The mammalian Trx system exerts a wide spectrum of functions including redox regulation, antioxidant defense, regulation of transcription factors as well as support of cell growth and replication. Many of these functions involve the reduction of Trx, which may subsequently reduce a number of different substrates including ribonucleotide reductase, peroxiredoxins or NFkB. […]
Assay protocol: 2 uL of reagents (buffer in column 4 as negative control and 90 nM rTrxR1 in columns 1-3 and 5-48) were dispensed into Greiner black solid-bottom 1,536-well assay plates, followed by 1 uL of NADPH (400 uM final concentration) to each well. […] The plate was immediately transferred to a ViewLux high-throughput CCD imager (PerkinElmer), wherein kinetic measurements of NADPH fluorescence (Ex 340 nm, Em 450 nm) were acquired (8 minute kinetic read). Read 1 was utilized to assess the capacity of a compound to serve as an rTrxR1 substrate, i.e. a decrease in NADPH fluorescence compared to the no-compound background is an indication of a substrate behavior for that particular compound. […]

Chain of Thioredoxin reductase 1, cytoplasmic (Rattus norvegicus) (O89049 whole entry, looked up): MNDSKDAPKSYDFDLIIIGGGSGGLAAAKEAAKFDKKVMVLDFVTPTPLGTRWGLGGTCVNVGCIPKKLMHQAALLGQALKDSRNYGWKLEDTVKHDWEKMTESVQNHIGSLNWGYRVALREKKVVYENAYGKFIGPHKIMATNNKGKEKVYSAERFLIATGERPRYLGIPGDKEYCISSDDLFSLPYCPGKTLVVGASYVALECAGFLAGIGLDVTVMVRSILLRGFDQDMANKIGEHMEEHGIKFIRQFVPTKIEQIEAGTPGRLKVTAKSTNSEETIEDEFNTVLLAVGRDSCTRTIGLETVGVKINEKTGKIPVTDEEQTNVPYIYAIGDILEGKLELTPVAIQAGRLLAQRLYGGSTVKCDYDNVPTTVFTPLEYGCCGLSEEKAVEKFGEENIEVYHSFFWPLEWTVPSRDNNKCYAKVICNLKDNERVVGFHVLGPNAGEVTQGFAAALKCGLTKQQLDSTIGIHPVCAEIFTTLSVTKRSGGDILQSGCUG

As for `CC1CCN(C(=O)c2ccc(S(=O)(=O)Cc3cc(F)ccc3F)c([N+](=O)[O-])c2)CC1`, the Potency was 2380 nM (active).
